Data published in PubChem BioAssay (EPA / NIEHS).
Results filed as inconclusive are left out. Calls of active or inactive are those of the source. Rule for the calls: active = hit-call score of the fitted dose curve at least 0.9, where 1 is the maximum; inconclusive = response in the unintended direction; inactive = score below 0.9.

biological target: human MAP Kinase-Activated Protein Kinase 2 (MAPKAPK2), MAPKAPK2 (gene 9261) (UniProt P49137); assay: NVS_ENZ_hMAPKAPK2: NovaScreen (NVS) Enzymatic Assay for human MAP Kinase-Activated Protein Kinase 2 (MAPKAPK2) (AID 2283178)
Summary of the method: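 Cell-free recombinant human MAPKAPK2 activity measured by fluorescence with electrophoretic mobility shift separation of substrate and product, 1 hr after dosing. Loss of signal versus DMSO; primary screen at 25 uM, concentration-response up to 50 uM.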

Sequence of human MAP Kinase-Activated Protein Kinase 2 (MAPKAPK2), MAPKAPK2 (gene 9261) (P49137 whole entry, looked up): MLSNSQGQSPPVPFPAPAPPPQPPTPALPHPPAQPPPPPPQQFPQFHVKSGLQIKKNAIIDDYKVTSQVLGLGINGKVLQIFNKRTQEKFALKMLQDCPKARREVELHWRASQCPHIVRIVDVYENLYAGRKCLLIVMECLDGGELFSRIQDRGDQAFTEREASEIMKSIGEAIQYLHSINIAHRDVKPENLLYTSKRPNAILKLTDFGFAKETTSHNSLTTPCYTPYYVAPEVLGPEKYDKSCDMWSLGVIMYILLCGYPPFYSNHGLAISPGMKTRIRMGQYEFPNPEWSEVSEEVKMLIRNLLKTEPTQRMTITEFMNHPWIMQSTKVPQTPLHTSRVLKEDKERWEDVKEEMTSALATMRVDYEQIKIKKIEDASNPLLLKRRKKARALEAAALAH

Row | SMILES | outcome
1 | OCCC(F)(F)C(F)(F)C(F)(F)C(F)(F)C(F)(F)C(F)(F)C(F)(F)C(F)(F)F | inactive
2 | OC1CCC(C2CCCCC2)CC1 (stereo not given) | inactive
3 | CC[C@H](c1ccc(O)cc1)[C@@H](CC)c1ccc(O)cc1 | inactive

biological target: human Phosphodiesterase 4A1 (PDE4A1), PDE4A (gene 5141) (UniProt P27815); assay: NVS_ENZ_hPDE4A1: NovaScreen (NVS) Enzymatic Assay for human Phosphodiesterase 4A1 (PDE4A1) (AID 2283191)
Description: (§1) NVS_ENZ_hPDE4A1 is a biochemical, single-readout assay that uses extracted gene-proteins in a cell-free assay. Measurements were taken 1 hour after chemical dosing in a 384-well plate.NVS_ENZ_hPDE4A1 is one of one assay component(s) measured or calculated from the NVS_ENZ_hPDE4A1 assay. It is designed to make measurements of enzyme activity, a form of enzyme reporter, as detected with fluorescence intensity signals by Fluorescence and electrophoretic mobility shift technology.Data from the assay component NVS_ENZ_hPDE4A1 was analyzed into 1 assay endpoint. This assay endpoint, NVS_ENZ_hPDE4A1, was analyzed in the positive analysis fitting direction relative to DMSO as the negative control and baseline of activity. Using a type of enzyme reporter, loss-of-signal activity can be used to understand changes in the enzymatic activity as they relate to the gene PDE4A. Furthermore, this assay endpoint can be referred to as a primary readout, because this assay has produced multiple assay endpoints where this one serves a enzymatic activity function. To generalize the intended target to other relatable targets, this assay endpoint is annotated to the esterase intended target family, where the subfamily is phosphodiesterase.
(§2) Binding assays used specific radioligands (tritiated, iodinated) with non-radioactive competitive displacement ligands in agonist or antagonist protocols (as indicated) and various reference compounds and inhibitors to titrate specific binding to receptors and transporters. Most enzyme assays (CYPs, kinases, phosphatases, proteases, HDACs) used recombinant protein and specific substrates (fluorescence mostly, some colorimetric and radioactive) and inhibitors, followed by a biochemical separation of substrate and product. All assays for the biochemical HTS were initially run in duplicate at a single concentration (10 uM for CYP450 assays and 25 uM for all others). Assay-chemical combinations meeting a pre-defined threshold (e.g., 30% inhibition and other criteria defined below) were then run in singleton concentration-response format with maximum concentration of 20 uM for CYPs and 50 uM for all others. Each assay was run with positive and negative controls, and concurrent controls on every plate. The follow-up (secondary) screen tested active chemical-pairs in concentration series, as well as a few additional assays not tested in the primary screen, some selected negative inactives, and several cases re-run in the concentration series for confirmatory purposes.

Sequence of human Phosphodiesterase 4A1 (PDE4A1), PDE4A (gene 5141) (P27815 whole entry, looked up): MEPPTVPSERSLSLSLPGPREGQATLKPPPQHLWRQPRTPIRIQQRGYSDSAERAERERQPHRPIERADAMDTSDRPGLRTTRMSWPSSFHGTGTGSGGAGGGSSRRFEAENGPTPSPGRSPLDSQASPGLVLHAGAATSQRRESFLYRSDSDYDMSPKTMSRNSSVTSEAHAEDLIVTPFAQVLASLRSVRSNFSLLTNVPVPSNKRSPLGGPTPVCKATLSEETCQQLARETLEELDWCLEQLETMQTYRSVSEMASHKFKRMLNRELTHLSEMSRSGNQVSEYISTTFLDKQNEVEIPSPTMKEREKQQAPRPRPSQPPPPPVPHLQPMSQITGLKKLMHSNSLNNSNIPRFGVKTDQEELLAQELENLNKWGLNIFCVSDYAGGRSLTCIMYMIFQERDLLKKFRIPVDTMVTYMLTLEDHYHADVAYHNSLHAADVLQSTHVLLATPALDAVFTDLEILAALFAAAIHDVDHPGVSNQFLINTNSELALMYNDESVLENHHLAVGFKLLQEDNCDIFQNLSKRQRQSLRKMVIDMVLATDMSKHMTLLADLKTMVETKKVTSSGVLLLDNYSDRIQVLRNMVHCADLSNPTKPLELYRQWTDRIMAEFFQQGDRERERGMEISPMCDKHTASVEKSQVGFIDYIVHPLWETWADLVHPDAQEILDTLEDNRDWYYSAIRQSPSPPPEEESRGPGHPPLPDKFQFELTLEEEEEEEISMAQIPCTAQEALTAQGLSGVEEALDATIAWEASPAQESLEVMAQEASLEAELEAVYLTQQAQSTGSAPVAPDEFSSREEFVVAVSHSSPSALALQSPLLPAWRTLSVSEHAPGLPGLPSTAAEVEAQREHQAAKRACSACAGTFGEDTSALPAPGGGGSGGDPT

Row | SMILES | outcome | AC50
4 | c1ccc2cc3c(ccc4ccccc43)cc2c1 | inactive | –
5 | CCCCCCCCCCCCCCCS(=O)(=O)Oc1ccccc1 | inactive | –
6 | CCc1nn(C2CCCCC2)c2cc(C3(C#N)CCC(C(=O)O)CC3)ccc12 (stereo not given) | – | 0.00229 µM (active)
7 | NC(=O)N(O)[C@@H]1C=C[C@H](Oc2cccc(Oc3ccc(F)cc3)c2)C1 | – | 23 µM (active)

biological target: human Phosphodiesterase 5 (PDE5), PDE5A (gene 8654) (UniProt O76074); assay: NVS_ENZ_hPDE5: NovaScreen (NVS) Enzymatic Assay for human Phosphodiesterase 5 (PDE5) (AID 2283194)
Description: as §1, with “NVS_ENZ_hPDE5” for “NVS_ENZ_hPDE4A1”, “plate.NVS_ENZ_hPDE5” for “plate.NVS_ENZ_hPDE4A1”, “NVS_ENZ_hPDE5,” for “NVS_ENZ_hPDE4A1,”, “PDE5A.” for “PDE4A.”
as §2, with “Assay-chemical combinations meeting a pre-defined threshold (e.g., 30% inhibition and other criteria defined below) were then run in singleton concentration-response format with maximum concentration of 20 uM for CYPs and 50 uM for all others.” left out

Row | SMILES | outcome
8 | COC(=O)CCCCC(=O)OC | inactive
9 | CC(O)CO (stereo not given) | inactive
10 | OCCC(F)(F)C(F)(F)C(F)(F)C(F)(F)C(F)(F)C(F)(F)F | inactive
11 | CCCCCCC(=O)O | inactive
12 | CCc1nn(C2CCCCC2)c2cc(C3(C#N)CCC(C(=O)O)CC3)ccc12 (stereo not given) | inactive

biological target: human Protein Phosphatase, Mg2+/Mn2+ Dependent 1A (PPM1A), PPM1A (gene 5494) (UniProt P35813); assay: NVS_ENZ_hPPM1A: NovaScreen (NVS) Enzymatic Assay for human Protein Phosphatase, Mg2+/Mn2+ Dependent 1A (PPM1A) (AID 2283198)
Summary of the method: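 Cell-free recombinant PPM1A phosphatase assay with fluorescent substrate, read 1 h after dosing by electrophoretic mobility shift. Chemicals screened in duplicate at 25 uM, then in concentration-response up to 50 uM; loss of activity versus DMSO.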

Sequence of human Protein Phosphatase, Mg2+/Mn2+ Dependent 1A (PPM1A), PPM1A (gene 5494) (P35813 whole entry, looked up): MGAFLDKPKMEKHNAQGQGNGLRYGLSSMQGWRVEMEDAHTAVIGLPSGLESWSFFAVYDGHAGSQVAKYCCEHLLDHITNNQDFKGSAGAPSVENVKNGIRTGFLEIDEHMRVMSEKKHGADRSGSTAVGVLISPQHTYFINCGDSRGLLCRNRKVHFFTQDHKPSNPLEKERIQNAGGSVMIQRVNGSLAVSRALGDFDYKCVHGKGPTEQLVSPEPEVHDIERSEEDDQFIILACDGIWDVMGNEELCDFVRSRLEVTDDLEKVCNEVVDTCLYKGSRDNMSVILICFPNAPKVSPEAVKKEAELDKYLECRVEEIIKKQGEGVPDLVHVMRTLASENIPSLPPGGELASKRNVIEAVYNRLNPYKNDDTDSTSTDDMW

Row | SMILES | outcome
13 | COC(=O)CCCCC(=O)OC | inactive
14 | CCCOc1sc(C(=O)N2CCC(c3cc(CN)ccc3F)CC2)c(C)c1Br | inactive
15 | CCCCCCC(=O)O | inactive
16 | NC(=O)N(O)[C@@H]1C=C[C@H](Oc2cccc(Oc3ccc(F)cc3)c2)C1 | inactive

biological target: Serine/threonine-protein phosphatase PP1-alpha catalytic subunit (Homo sapiens) (UniProt P62136); assay: NVS_ENZ_hPPP1CA: NovaScreen (NVS) Enzymatic Assay for human Protein Phosphatase 1 Aatalytic subunit Alpha (PPP1CA) (AID 2283200)
Summary of the method: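 Recombinant enzyme activity read by fluorescence with electrophoretic mobility shift separating substrate from product, 1.33 h after dosing; loss of signal vs DMSO baseline. Primary screen in duplicate at 25 uM; actives retested in concentration-response up to 50 uM.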

Sequence of Serine/threonine-protein phosphatase PP1-alpha catalytic subunit (Homo sapiens) (P62136 whole entry, looked up): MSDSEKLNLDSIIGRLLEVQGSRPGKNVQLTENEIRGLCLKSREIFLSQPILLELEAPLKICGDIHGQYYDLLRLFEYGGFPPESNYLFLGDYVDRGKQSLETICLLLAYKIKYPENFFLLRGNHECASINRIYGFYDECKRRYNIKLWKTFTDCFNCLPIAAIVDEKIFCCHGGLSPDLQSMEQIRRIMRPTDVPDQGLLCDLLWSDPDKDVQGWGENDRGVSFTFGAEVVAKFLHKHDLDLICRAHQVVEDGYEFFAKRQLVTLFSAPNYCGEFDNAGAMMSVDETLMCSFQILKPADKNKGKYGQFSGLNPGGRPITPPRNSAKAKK

Row | SMILES | outcome
17 | CN1CCC[C@H]1c1cccnc1 | inactive
18 | CC(C)(C)c1cccc(C(C)(C)C)c1O | inactive
19 | CCCCOCCO | inactive
20 | CCCOC(=O)c1ccc(O)cc1 | inactive
